Screens: PubChem, National Center for Advancing Translational Sciences (NCATS)
An excerpt weighted towards active compounds, which were near 0.43% of everything screened.
Menin MLL FP FL: qHTS Assay for Inhibitors Targeting the Menin-MLL Interaction in MLL Related Leukemias: Competition With Fluorescein Labeled MLL-derived Peptide; Fluorescence polarization, fluorescein-MLL peptide displacement from menin; FP activity change, % at 61.4 µM; 290,000 tested, under 10 active; AID 1766, 2009; active = well fitted curve in the direction sought with a large enough effect in the polarisation, not every such curve was filed as active; inconclusive = small, poorly fitted or top-dose-only effect, or effect the other way, or a change in a side signal; inactive = no such curve, though single readings can be large or run the other way; the % refers to the polarisation; note: % of control where 0% means no effect
Tb PFK inh-1: qHTS Assay to Find Inhibitors of T. brucei phosphofructokinase; ATP-dependent 6-phosphofructokinase (Trypanosoma brucei brucei), O15648; T. brucei PFK, ADP-Glo luminescence; Potency, µM (top dose mostly 57.5 µM), inactives show at the highest dose activity, negative = inhibition, most hits filed as inhibitors; actives 0.17% (n = 330,000); AID 485367, 2010;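 note: potency is the fitted concentration of half-maximal effect; 0% = uninhibited 1x PFK enzyme wells and -100% = no-enzyme wells; nearly all actives have a fitted effect of over 60% in size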
Target sequence (O15648 whole entry, looked up): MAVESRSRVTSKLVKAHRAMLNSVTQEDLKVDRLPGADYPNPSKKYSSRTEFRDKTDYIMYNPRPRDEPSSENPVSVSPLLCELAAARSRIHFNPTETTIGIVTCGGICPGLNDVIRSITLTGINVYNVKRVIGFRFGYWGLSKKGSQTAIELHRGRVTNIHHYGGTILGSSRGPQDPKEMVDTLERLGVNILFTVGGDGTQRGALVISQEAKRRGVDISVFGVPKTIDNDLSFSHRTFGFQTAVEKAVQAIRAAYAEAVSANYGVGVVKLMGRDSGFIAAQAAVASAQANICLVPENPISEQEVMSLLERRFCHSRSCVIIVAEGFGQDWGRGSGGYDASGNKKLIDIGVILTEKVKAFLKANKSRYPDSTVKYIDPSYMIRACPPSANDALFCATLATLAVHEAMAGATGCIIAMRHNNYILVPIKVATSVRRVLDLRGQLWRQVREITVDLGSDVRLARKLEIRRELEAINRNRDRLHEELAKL
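1.25 nM PFK with 0.5 mM F6P and 0.1 mM ATP in 0.1 M TEA pH 8.0, 5 mM MgCl2, incubated 45 min at room temperature; ADP measured by ADP-Glo luminescence; compounds titrated up to 57 uM.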
Menin MLL FP TR: qHTS Assay for Inhibitors Targeting the Menin-MLL Interaction in MLL Related Leukemias: Competition With Texas Red Labeled MLL-derived Mutant Peptide | O00255 | Menin + Texas Red MLL mutant peptide, fluorescence polarization | Potency, µM (series often up to 61.6 µM), without a hit: at the highest dose FP activity change, negative = inhibition, actives largely listed as inhibitors | actives 0.23% (n = 270,000); active = well fitted inhibition curve with a large enough effect in the polarisation, with a control signal flat, not every such curve was filed as active; inconclusive = small, poorly fitted or top-dose-only effect, or effect the other way, or a change in a side signal; inactive = no such curve, though single readings can be large or run the other way; the % refers to the polarisation; note: potency is the fitted concentration of half-maximal effect; % of control where 0% means no effect
RGS12 GoLoco inh: qHTS Assay for Inhibitors of RGS12 GoLoco Motif Activity (Red Fluorophore); Gai1:RGS12 GoLoco peptide FP, rhodamine, 10 min; Potency, µM (series often up to 61.6 µM), for the others: at the top dose activity, negative = inhibition, most hits filed as inhibitors; actives 0.44% (n = 230,000); active = well fitted inhibition curve with a large enough effect, not every such curve was filed as active; inactive = no such curve, though single readings can be large or run the other way; note: potency is the fitted concentration of half-maximal effect; % is set by controls: 0 for no effect and ±100 for the full control effect; nearly all actives have a fitted effect of over 30% in size
MLL CXXC-DNA inh: qHTS Fluorescence Polarization Assay for Inhibitors of MLL CXXC domain - DNA interaction | Potency, µM (top dose mostly 115 µM), for inactives: top-dose activity change, negative = inhibition, actives largely listed as inhibitors | MLL-CXXC / FITC-HOXA9 DNA fluorescence polarization | actives 0.037% (n = 290,000); active = well fitted inhibition curve with a large enough effect in the polarisation, with a control signal flat, not every such curve was filed as active; inconclusive = small, poorly fitted or top-dose-only effect, or effect the other way, or a change in a side signal; inactive = no such curve, though single readings can be large or run the other way; the % refers to the polarisation; note: potency is the fitted concentration of half-maximal effect
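Purified MLL-CXXC (added from a 7 uM solution) was preincubated 5 min at ambient with pinned compounds in 50 mM Tris-HCl pH 7.5, 50 mM NaCl, 1 mM DTT, 0.05% BSA. Fluorescein-labeled HOX-A9 DNA (50 nM solution) followed, 30 min, then polarization read.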
TbPFK ATP: Tb PFK orthogonal confirmatory assay using ATP depletion (Kinase-Glo Plus) as an alternative measure of Tb PFK activity: Hit Validation; actives 47% (n = 1,100); shares compounds with Tb PFK inh-1; Tb PFK enzyme, ATP depletion, Kinase-Glo Plus luminescence; Potency, µM (series often up to 57.5 µM), for the others: top-dose inhibition; calls by dose curve; note: potency is the fitted concentration of half-maximal effect; nearly all actives have a fitted effect of over 60% in size
Tb PFK inh-2: Inhibitors of T. brucei phosphofructokinase: Hit Validation | actives 41% (n = 1,100) | Potency, µM (doses to about 57.5 µM), without a hit: at the highest dose activity change, negative = inhibition, actives largely listed as inhibitors | purified T. brucei PFK, ADP-Glo luminescence, 45 min | shares compounds with Tb PFK inh-1 | AID 504637, 2011;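 note: potency is the fitted concentration of half-maximal effect; plate controls were full PFK enzyme control for no effect and no enzyme control for full effect; nearly all actives have a fitted effect of over 60% in size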
* marks the source's active call; other numbers are inactive results; ? = inconclusive; / = no result given. Unless noted, calls come from the whole dose curve; as a rule, active = well fitted inhibition curve with a large enough effect; inconclusive = small, poorly fitted or top-dose-only effect, or effect the other way; inactive = flat fitted curve, though single readings scatter.

SMILES	Menin MLL FP FL	Tb PFK inh-1	Menin MLL FP TR	RGS12 GoLoco inh	MLL CXXC-DNA inh	TbPFK ATP	Tb PFK inh-2
O=C(O)C1OC(Oc2cc3oc(-c4ccccc4)cc(=O)c3c(O)c2O)C(O)C(O)C1O (configuration not stated)	8	6.7µM*	?	-21%	-7%	?	9.5µM*
N#C/C(C(=O)Nc1ccc(Cl)cc1)=C(/S)Nc1ccccc1	?	9.5µM*	?	/	49%	15µM*	?
Cc1ccsc1/C=C1/C(=O)NN(c2ccccc2)C1=O	1	18%	?	-4%	?	/	/
Cc1cc(NS(=O)(=O)c2ccc(NC(=O)COc3ccccc3Cl)cc2)no1	2	?	14%	8%	15%	/	/
Cc1ccc(S(=O)(=O)NC2CCCCCCC2)cc1	-2	-2%	-10%	/	-6%	/	/
Cc1ccc(-c2nnn3c2nc(NCCc2ccc(S(N)(=O)=O)cc2)c2ccccc23)cc1	0	?	19%	-1%	?	?	?
N#Cc1ccc2ccn(CC(=O)NCc3ccco3)c2c1	2	21µM*	2%	7%	7%	13µM*	30µM*
NC(=O)N/N=C1\c2ccccc2-c2c(C(N)=O)cccc21	-5	?	14%	/	4%	11%	-4%
C=CC#CC[N+]1(CC#Cc2ccccc2)CCOCC1	-20	?	25µM*	4%	51%	-29%	?
Cc1cc(C)cc(N2C(=O)NC(=O)/C(=C\C=C\c3ccco3)C2=O)c1	?	?	10%	95%	3%	11µM*	21µM*
CCN1C(=O)NC(=O)/C(=C\c2cn(CC(=O)O)c3ccccc23)C1=O	27	-6%	24%	/	?	/	/
CC1(C)OC(=O)C(=Cc2ccc(-c3ccc(S(N)(=O)=O)cc3)o2)C(=O)O1	5	?	65%	-3%	?	7%	?
Cc1ccc(F)c(C2C3C=CCC(c4ccccc4)C3C(=O)N2Cc2ccccc2)c1 (configuration not stated)	1	/	-18%	/	/	/	/
COC(=O)CC1C(=O)NCCN1Cc1cn(-c2ccc(C)cc2)nc1-c1cccc(C)c1 (configuration not stated)	-2	5%	6%	35%	-2%	/	/
N#Cc1c(F)cccc1NCc1cccs1	-1	?	/	-7%	5%	?	?
NC[C@H](O)c1ccc(O)c(O)c1	8	2.1µM*	?	12%	0%	17%	-20%
CCCn1c(=S)[nH]c2cc(C(=O)N(CCO)Cc3ccccc3)ccc2c1=O	/	-1%	/	/	10%	/	/
CCc1cc(-c2oncc2-c2ccc(OC)cc2)c(O)cc1OC	-2	/	71%	/	/	/	/
Nc1nc2c(ncn2C2CC(O)C(CO)O2)c(=O)[nH]1 (configuration not stated)	-4	/	-1%	10%	/	/	/
